{
  "source": "PubChem BioAssay (NCATS)",
  "note": "Inconclusive results are not listed. Where a call stands in place of a potency, no number is given. The source made the active and inactive calls. The call rests on the fitted dose curve; in most records, active means well fitted inhibition curve with a large enough effect; inconclusive means small, poorly fitted or top-dose-only effect; inactive means flat fitted curve, though single readings scatter.",
  "data": [
    {"biological_target": "Calcium and integrin-binding protein 1 (Homo sapiens) (UniProt Q99828)", "sequence (Q99828 whole entry, looked up)": "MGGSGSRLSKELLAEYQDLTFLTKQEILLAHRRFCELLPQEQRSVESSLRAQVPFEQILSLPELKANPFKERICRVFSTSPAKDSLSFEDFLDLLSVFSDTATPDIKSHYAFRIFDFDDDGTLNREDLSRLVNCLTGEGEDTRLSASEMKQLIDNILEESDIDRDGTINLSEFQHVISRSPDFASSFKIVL", "experiment": "Primary qHTS for Identification of Calcium Integrin Binding Protein 1 (CIB1) Competitor (AID 1508620); further: top concentration of the series differs between compounds", "details": "CIB1-GST / FITC-alphaIIb peptide fluorescence polarization; series mostly up to 114 µM", "summary_of_the_method": "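Fluorescence polarization competition: GST-tagged CIB1 (1 uM final) preincubated with compound 15 min at room temperature, then FITC-labelled alphaIIb peptide (100 nM final) added. After 15 min at room temperature, polarization read at Ex 480/Em 540.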", "values": [
      {"smiles": "COc1ccc(NC(=S)N2CCN(c3cccc(C(F)(F)F)c3)CC2)nc1", "Potency": "inactive"},
      {"smiles": "Cn1nnnc1Sc1ncnc2scc(-c3cccc(C(F)(F)F)c3)c12", "Potency": "inactive"},
      {"smiles": "Cc1ccc(OCCn2c(CCNC(=O)C3CCC3)nc3ccccc32)cc1", "Potency": "inactive"},
      {"smiles": "Cc1ccc(S(=O)(=O)Nc2cccc(C(=O)Nc3nc(-c4ccccc4)cs3)c2)cc1", "Potency": "inactive"},
      {"smiles": "Cc1ccc(S(=O)(=O)Nc2cccc3cccnc23)cc1", "Potency": "inactive"},
      {"smiles": "O=C1CCc2cc(S(=O)(=O)Nc3cccc(F)c3)ccc2N1", "Potency": "inactive"},
      {"smiles": "NC(=O)C1CCN(c2nc(-c3cccc4sc5ccccc5c34)cs2)CC1", "Potency": "inactive"},
      {"smiles": "CCC(CC)C(=O)NCCc1nc2ccccc2n1CCOc1ccc(C)cc1", "Potency": "inactive"},
      {"smiles": "COc1cc(Cl)c(C)cc1NC(=O)C(OC(=O)CNC(=O)c1ccccc1)c1ccccc1", "note": "(stereo not given)", "Potency": "inactive"},
      {"smiles": "Cc1cc(C)nc(NC(=S)N2CCN(c3ccc(C(F)(F)F)cn3)CC2)c1", "Potency": "inactive"},
      {"smiles": "COc1cc(NC(=S)N2CCN(c3cccc(C(F)(F)F)c3)CC2)nc2ccccc12", "Potency": "inactive"},
      {"smiles": "COc1ccc(OC)c(NC(=O)c2ccccc2OC(C)=O)c1", "Potency": "inactive"},
      {"smiles": "O=C(NCc1ccc(F)cc1)n1cc(P(=S)(c2ccccc2)c2ccccc2)c2ccccc21", "Potency": "inactive"},
      {"smiles": "Cc1cccc(OC2=NS(=O)(=O)c3ccccc32)c1", "Potency": "inactive"},
      {"smiles": "Cc1ccc(OCCn2c(CCNC(=O)c3ccccc3N)nc3ccccc32)cc1", "Potency": "inactive"},
      {"smiles": "O=C1c2ccccc2NC(c2ccc(-c3ccccc3F)o2)N1O", "note": "(stereo not given)", "Potency": "inactive"},
      {"smiles": "Nc1nc(Nc2cc(F)cc(F)c2)nc(NC2CCCC2)n1", "Potency": "inactive"},
      {"smiles": "Cc1cnc(-c2ccccc2C(C)O)nc1NCC1CCN(c2cccnc2)CC1", "note": "(stereo not given)", "Potency": "inactive"},
      {"smiles": "N#CN/C(=N\\c1nnc(-c2ccncc2)s1)Nc1ccc(F)c(C(F)(F)F)c1", "Potency": "inactive"},
      {"smiles": "Cc1ccc(S(=O)(=O)Nc2ccc(C)cc2C(=O)Nc2nc(-c3ccccc3)cs2)cc1", "Potency": "inactive"},
      {"smiles": "COc1ccc(C2c3c(ncn(Cc4ccccc4)c3=N)Oc3ccc4ccccc4c32)cc1OC", "note": "(stereo not given)", "Potency": "inactive"},
      {"smiles": "Cc1ccc(-c2ccnc(N3CCC(C(N)=O)CC3)n2)cc1", "Potency": "inactive"},
      {"smiles": "O=S(=O)(NCCNc1nc(-c2ccco2)nc2ccccc12)c1ccccc1", "Potency": "inactive"},
      {"smiles": "Fc1cnc(-c2ccccc2C(F)F)nc1NCc1ccc(-c2ccn[nH]2)cc1", "Potency": "inactive"},
      {"smiles": "Cc1c(C(=O)OCC2CCCC2)[nH]c2c1C(=O)CC(c1ccco1)C2", "note": "(stereo not given)", "Potency": "inactive"},
      {"smiles": "COC(=O)c1ccc(O)c2ncccc12", "Potency": "inactive"},
      {"smiles": "CCNC(=O)C1CCN(C(=O)C(C)(C)NC(=O)Nc2ccccc2Cl)CC1", "Potency": "inactive"},
      {"smiles": "CN(C)CCCNc1ccc(NC(=O)c2cccs2)cn1", "Potency": "inactive"},
      {"smiles": "FC(F)(F)c1ccccc1-c1nc(NCc2ccc(-c3cccnc3)cc2)c2[nH]cnc2n1", "Potency": "inactive"},
      {"smiles": "O=C(CN1C(=O)N/C(=C\\c2cccn2-c2cccc(C(=O)O)c2)C1=O)Nc1ccc(F)cc1", "Potency": "inactive"},
      {"smiles": "O=C(Cc1nnc(CNC(=O)c2ccccc2)o1)Nc1cc(C(F)(F)F)ccc1Cl", "Potency": "inactive"},
      {"smiles": "Cc1ccc(OCCn2c(CCNC(=O)c3cc(F)cc(F)c3)nc3ccccc32)cc1", "Potency": "inactive"},
      {"smiles": "CC(Nc1nc(-c2ccccc2C(F)(F)F)nc2ccccc12)c1ccc(-c2ccccc2)cc1", "note": "(stereo not given)", "Potency": "inactive"},
      {"smiles": "CCCCN(C)C(=O)Cn1nc(-c2ccncc2)ccc1=O", "Potency": "inactive"},
      {"smiles": "Cc1cc2c(s1)c1cnn(Cc3c(Cl)ccc(C)c3F)c(=O)c1n2C", "Potency": "inactive"},
      {"smiles": "Cc1ccc(OCCn2c(CCNC(=O)c3cccc(C(F)(F)F)c3)nc3ccccc32)cc1", "Potency": "inactive"},
      {"smiles": "O=C(c1ccco1)N1CCN(c2nc(-c3ccc(Br)cc3)cs2)CC1", "Potency": "inactive"},
      {"smiles": "Cc1cccc2oc(NC3=NC(c4[nH]ncc4Cl)C4=C(CCCC4=O)N3)nc12", "note": "(stereo not given)", "Potency": "inactive"},
      {"smiles": "CC(=O)Nc1sc2c(c1-c1cccnc1)CCNC2", "Potency": "inactive"},
      {"smiles": "COc1ccc(-c2nc3ccccc3c(=O)n2Cc2ccccc2)cc1COc1ccc(NC(C)=O)cc1", "Potency": "inactive"}
    ]}
  ]
}
